Results published in the OligoGym collection.

These sequences were tested against DMXL1 (assay: pooled miR-30 sensor sort-seq; sequence = guide strand). Settings: shRNA.
Note: reference of the scale not given here.

Sequence	sensor-assay potency score (higher = more potent)
TTTCTATTAATGGTAGATCTGG	-0.715
TTTCTGAACTTCCATCTGGAGA	-0.95
TTCGCTAATATATACAACTAAG	-0.796
TTTTCTATAATTCTGAATCAGA	-0.788
TAACATTTCCATAAGACGCTGC	0.508
TAAGTTAAAAGCATTGTGCATT	-0.306
TTTCATTAAATGAACTTGGGAA	0.382
TTTAACACTATGACATACTGAT	0.376
TTGTTTCTGAAAACACTGCTAT	0.009
TTCTATATCATCATCTACCCAA	-0.207
TTTTTCTGAACTTCCATCTGGA	0.702
TTCTACATTATACCAAACCTTC	-0.955
TTGAACTCGTTCTTTACTGGAA	-0.246
TTCTTGAACATCATGACTGGAA	-0.0948
TTCATTTTCATTTAGACTCAGA	-0.406
